Common to all, as to experiment: universal protein binding microarray (PBM); transcription factors of Arabidopsis thaliana; high values mean tight binding
One assay deals with T1, GST-ANAC092(1-176) (Arabidopsis thaliana, UniProt Q9FKA0 1-176).
T1 sequence: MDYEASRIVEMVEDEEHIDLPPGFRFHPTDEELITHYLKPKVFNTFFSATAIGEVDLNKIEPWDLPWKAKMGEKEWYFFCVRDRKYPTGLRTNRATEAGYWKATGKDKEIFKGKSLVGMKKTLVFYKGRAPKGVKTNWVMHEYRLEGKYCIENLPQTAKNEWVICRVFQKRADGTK
The following applies: protein: recombinant; tags: GST; chain copies: 2; dsDNA, one strand shown. The essentials:
(§1)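 Binding is expressed as the normalised enrichment score (E-score). Proteins carrying a GST tag, whether NAC-domain, full-length or DNA-binding-domain forms, were induced in cells, and zinc acetate was added for zinc-finger proteins. After purification on glutathione–Sepharose 4B and quantification by A280 or anti-GST western blot, each was applied in duplicate at 200 to 500 nM final to custom all-10-mer Agilent 4 × 180K arrays made double-stranded by primer extension. Gapped and ungapped 8-mers were scored.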

The target of another assay is T2, GST-ANAC055(1-171) (Arabidopsis thaliana, UniProt Q9LDY8 1-171).
T2 sequence: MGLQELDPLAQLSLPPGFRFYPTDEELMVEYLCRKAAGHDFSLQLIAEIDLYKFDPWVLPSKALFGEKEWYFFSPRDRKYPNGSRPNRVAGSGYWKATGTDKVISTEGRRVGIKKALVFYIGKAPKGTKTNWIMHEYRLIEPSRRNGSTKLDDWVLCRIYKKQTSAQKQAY
Particulars: protein: recombinant; tags: GST; chain copies: 2; dsDNA, one strand shown. The method, boiled down:
as §1

The target in a further assay is T3, GST-ATAF1 NAC domain (Arabidopsis thaliana, UniProt Q39013 7-158).
T3 sequence: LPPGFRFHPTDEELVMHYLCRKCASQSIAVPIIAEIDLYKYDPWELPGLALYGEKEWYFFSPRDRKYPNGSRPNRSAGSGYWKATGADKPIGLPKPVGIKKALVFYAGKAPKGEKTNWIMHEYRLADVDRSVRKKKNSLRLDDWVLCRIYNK
Particulars: protein: recombinant; tags: GST; chain copies: 2; dsDNA, one strand shown. The essentials: as §1

The target in assay [1] is T4, GST-ANAC092(1-285) full length (Arabidopsis thaliana, UniProt Q9FKA0 1-285).
T4 sequence: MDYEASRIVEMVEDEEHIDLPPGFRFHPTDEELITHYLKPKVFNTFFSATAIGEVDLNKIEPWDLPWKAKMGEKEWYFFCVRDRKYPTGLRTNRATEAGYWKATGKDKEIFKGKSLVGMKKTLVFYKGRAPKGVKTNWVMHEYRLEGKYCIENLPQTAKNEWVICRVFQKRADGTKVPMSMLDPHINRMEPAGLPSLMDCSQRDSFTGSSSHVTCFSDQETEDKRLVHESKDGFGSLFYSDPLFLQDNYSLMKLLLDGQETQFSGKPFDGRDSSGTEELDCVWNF
Particulars: protein: recombinant; tags: GST; chain copies: 2; dsDNA, one strand shown. The essentials:
as §1

Another assay addresses T5, GST-NST2(1-184) (Arabidopsis thaliana, UniProt Q9M274 1-184).
T5 sequence: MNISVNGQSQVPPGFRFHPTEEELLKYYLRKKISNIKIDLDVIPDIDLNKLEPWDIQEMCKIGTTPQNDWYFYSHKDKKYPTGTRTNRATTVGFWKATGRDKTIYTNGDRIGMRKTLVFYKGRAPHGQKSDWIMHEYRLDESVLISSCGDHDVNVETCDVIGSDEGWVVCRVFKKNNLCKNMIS
The following applies: protein: recombinant; tags: GST; chain copies: 2; dsDNA, one strand shown. The method, boiled down:
as §1

In another assay the target is T6, GST-SND1(1-203) (Arabidopsis thaliana, UniProt Q9LPI7 1-203).
T6 sequence: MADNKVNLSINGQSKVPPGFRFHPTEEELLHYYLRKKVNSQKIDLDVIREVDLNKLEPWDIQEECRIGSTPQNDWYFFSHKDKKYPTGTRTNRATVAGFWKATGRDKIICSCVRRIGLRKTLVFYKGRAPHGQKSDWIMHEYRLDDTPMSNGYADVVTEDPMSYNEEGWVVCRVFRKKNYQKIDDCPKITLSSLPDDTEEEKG
The following applies: protein: recombinant; tags: GST; chain copies: 2; dsDNA, one strand shown. The method, boiled down: as §1

For another assay, the target named is T7, GST-VND3 NAC domain (Arabidopsis thaliana, UniProt Q9FH59 12-162).
T7 sequence: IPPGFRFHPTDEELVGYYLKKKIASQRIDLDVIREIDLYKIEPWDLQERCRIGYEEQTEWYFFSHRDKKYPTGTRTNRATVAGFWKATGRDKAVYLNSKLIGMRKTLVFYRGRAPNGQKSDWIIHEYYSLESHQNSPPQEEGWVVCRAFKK
Particulars: protein: recombinant; tags: GST; chain copies: 2; dsDNA, one strand shown. The method, boiled down:
as §1

A further assay has as its target T8, GST-VND7 NAC domain (Arabidopsis thaliana, UniProt Q9C8W9 9-158).
T8 sequence: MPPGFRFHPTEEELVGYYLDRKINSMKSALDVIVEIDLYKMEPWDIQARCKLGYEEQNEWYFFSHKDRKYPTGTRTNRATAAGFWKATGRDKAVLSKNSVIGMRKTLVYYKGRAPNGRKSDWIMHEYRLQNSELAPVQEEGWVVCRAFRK
Particulars: protein: recombinant; tags: GST; chain copies: 2; dsDNA, one strand shown. The method, boiled down:
as §1

In another assay the target is GST-WRKY1(266-371) (Arabidopsis thaliana, UniProt Q9SI37 266-371). Particulars: protein: recombinant; tags: GST; dsDNA, one strand shown. The essentials:
as §1

Another assay has as its target T9, GST-ANAC019 NAC domain (Arabidopsis thaliana, UniProt Q9C932 14-162).
T9 sequence: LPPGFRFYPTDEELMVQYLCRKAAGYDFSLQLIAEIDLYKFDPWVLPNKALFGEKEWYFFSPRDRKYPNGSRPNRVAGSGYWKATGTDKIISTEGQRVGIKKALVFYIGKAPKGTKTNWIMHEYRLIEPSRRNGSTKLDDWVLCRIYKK
Particulars: protein: recombinant; tags: GST; chain copies: 2; dsDNA, one strand shown. The method, boiled down:
as §1

A further assay has as its target T10, GST-NAP(1-166) (Arabidopsis thaliana, UniProt O49255 1-166).
T10 sequence: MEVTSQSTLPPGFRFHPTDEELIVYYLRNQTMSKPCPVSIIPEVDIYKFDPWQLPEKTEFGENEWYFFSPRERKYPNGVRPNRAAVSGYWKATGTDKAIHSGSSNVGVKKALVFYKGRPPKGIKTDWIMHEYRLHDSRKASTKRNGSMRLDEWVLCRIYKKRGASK
Particulars: protein: recombinant; tags: GST; chain copies: 2; dsDNA, one strand shown. The essentials: as §1

A further assay addresses T11, GST-NTL8 NAC domain (Arabidopsis thaliana, UniProt Q9XIN7 14-156).
T11 sequence: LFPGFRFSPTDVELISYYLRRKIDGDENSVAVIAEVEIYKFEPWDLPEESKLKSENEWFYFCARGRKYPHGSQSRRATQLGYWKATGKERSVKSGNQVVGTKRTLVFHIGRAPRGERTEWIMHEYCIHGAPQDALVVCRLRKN
The following applies: protein: recombinant; tags: GST; chain copies: 2; dsDNA, one strand shown. The method, boiled down: as §1

Another assay has as its target GST-NTL6(1-168) (Arabidopsis thaliana, UniProt Q9SCK6 1-168). Particulars: protein: recombinant; tags: GST; chain copies: 2; dsDNA, one strand shown. The essentials:
as §1

These results are taken from article PMC4081100, “A DNA-binding-site landscape and regulatory network analysis for NAC transcription factors in Arabidopsis thaliana”.

GST-WRKY1(266-371), sequence (Q9SI37 266-371): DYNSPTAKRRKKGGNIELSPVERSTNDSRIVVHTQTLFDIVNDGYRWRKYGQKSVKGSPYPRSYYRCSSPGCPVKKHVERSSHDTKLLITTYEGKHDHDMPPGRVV
GST-NTL6(1-168), sequence (Q9SCK6 1-168): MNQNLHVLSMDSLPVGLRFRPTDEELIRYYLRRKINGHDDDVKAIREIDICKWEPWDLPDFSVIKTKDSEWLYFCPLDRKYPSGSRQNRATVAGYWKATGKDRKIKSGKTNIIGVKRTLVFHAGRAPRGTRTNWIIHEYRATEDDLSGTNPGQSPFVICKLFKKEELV

For AACTTGAC, the binding signal in the assay with GST-ANAC092(1-176) came to 0.0775 E-score; with GST-ANAC055(1-171), 0.105 E-score; with GST-ATAF1 NAC domain, 0.0699 E-score; in assay [1], 0.088 E-score; with GST-NST2(1-184), 0.173 E-score; with GST-SND1(1-203), 0.136 E-score. Besides, the values for the binding signal with GST-VND3 NAC domain, in the assay with GST-VND7 NAC domain and in the assay with GST-WRKY1(266-371) were 0.152 E-score, 0.0683 E-score and 0.425 E-score, respectively.

Consider CAACACGC, for which the binding signal in the assay with GST-ANAC092(1-176) worked out at 0.418 E-score; with GST-ANAC019 NAC domain, 0.304 E-score; with GST-ANAC055(1-171), 0.227 E-score; in the assay with GST-ATAF1 NAC domain, 0.172 E-score; in assay [1], 0.436 E-score; with GST-NAP(1-166) it was 0.252 E-score. The binding signal with GST-NST2(1-184) was found to be 0.229 E-score; with GST-NTL8 NAC domain, 0.0505 E-score; with GST-SND1(1-203), 0.259 E-score; with GST-VND3 NAC domain, 0.162 E-score; with GST-VND7 NAC domain, 0.218 E-score; with GST-WRKY1(266-371) it was 0.125 E-score.

In the case of ACACTCAA, the binding signal was determined as 0.425 E-score with GST-ANAC092(1-176); 0.116 E-score with GST-ANAC019 NAC domain; 0.174 E-score with GST-ANAC055(1-171); 0.17 E-score with GST-ATAF1 NAC domain; 0.448 E-score in [1]; 0.07 E-score with GST-NAP(1-166). Also, the binding signal with GST-NST2(1-184) came to 0.184 E-score; with GST-NTL8 NAC domain it was 0.0774 E-score; with GST-SND1(1-203), 0.264 E-score; with GST-VND3 NAC domain, 0.092 E-score; with GST-VND7 NAC domain, 0.185 E-score; in the assay with GST-WRKY1(266-371) it was 0.133 E-score.

AACACGCC: the binding signal was 0.391 E-score in the assay with GST-ANAC092(1-176); 0.094 E-score with GST-NTL6(1-168); 0.238 E-score with GST-ANAC019 NAC domain; 0.253 E-score in the assay with GST-ANAC055(1-171); 0.0901 E-score with GST-ATAF1 NAC domain; 0.431 E-score in assay [1]. Further, the binding signal in the assay with GST-NAP(1-166) worked out at 0.184 E-score; with GST-NST2(1-184), 0.144 E-score; with GST-SND1(1-203), 0.144 E-score; with GST-VND3 NAC domain, 0.1 E-score; in the assay with GST-VND7 NAC domain it was 0.0653 E-score.

For GACGCAAA, the binding signal was 0.382 E-score in the assay with GST-ANAC092(1-176); 0.0555 E-score with GST-ANAC019 NAC domain; 0.0741 E-score with GST-ATAF1 NAC domain; 0.411 E-score in [1]; 0.233 E-score in the assay with GST-NAP(1-166); 0.123 E-score with GST-NST2(1-184). Besides, the binding signal with GST-SND1(1-203) is 0.289 E-score; in the assay with GST-VND3 NAC domain, 0.135 E-score; with GST-VND7 NAC domain, 0.099 E-score; with GST-WRKY1(266-371), 0.117 E-score.

Regarding GATTGACC, the binding signal with GST-ANAC092(1-176) is 0.141 E-score; with GST-ANAC055(1-171), 0.0576 E-score; in assay [1] it was 0.14 E-score; with GST-SND1(1-203) it was 0.0705 E-score; in the assay with GST-VND3 NAC domain it was 0.138 E-score; with GST-VND7 NAC domain it was 0.059 E-score. The binding signal with GST-WRKY1(266-371) turned out to be 0.479 E-score.

Consider AATAGCGT, for which the binding signal turned out to be 0.39 E-score with GST-ANAC092(1-176); 0.138 E-score with GST-ANAC055(1-171); 0.114 E-score with GST-ATAF1 NAC domain; 0.412 E-score in assay [1]; 0.121 E-score in the assay with GST-NAP(1-166); 0.261 E-score in the assay with GST-NST2(1-184). For the same sequence, the binding signal with GST-SND1(1-203) was determined as 0.383 E-score; with GST-VND3 NAC domain, 0.119 E-score; with GST-VND7 NAC domain it was 0.191 E-score; with GST-WRKY1(266-371), 0.0558 E-score.

Take ATACGTAT: the binding signal with GST-ANAC092(1-176) was 0.156 E-score; with GST-NTL6(1-168), 0.12 E-score; with GST-ANAC019 NAC domain, 0.281 E-score; in the assay with GST-ANAC055(1-171), 0.379 E-score; with GST-ATAF1 NAC domain, 0.231 E-score; in assay [1], 0.37 E-score. For the same sequence, the binding signal was 0.445 E-score with GST-NAP(1-166); 0.186 E-score with GST-NST2(1-184); 0.211 E-score in the assay with GST-SND1(1-203); 0.347 E-score with GST-VND3 NAC domain; 0.293 E-score with GST-VND7 NAC domain.
